ADAM17 inh: ADAM17 inhibitors, primary screen, biochemical, QFRET; Disintegrin and metalloproteinase domain-containing protein 17 (Homo sapiens), P78536; recombinant ADAM17, EDANS/DABCYL FRET peptide cleavage; inhibition, % at 6.95 µM; actives 0.83% (n = 370,000); AID 720648, 2013;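 active = inhibition above the mean of compounds lying between control limits plus 3 SD, set per campaign, cut at about 8.5% in these data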;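 note: 0% = DMSO-only wells as the low control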
PLC-gamma1 inh: PLC-gamma1 enzyme inhibitors, primary screen, biochemical, fluorescence, purified enzyme. fluorogenic substrate. inhibition, % at 12.2 µM. actives 0.84% (n = 370,000). 1-phosphatidylinositol 4,5-bisphosphate phosphodiesterase gamma-1 (Homo sapiens), P19174; in the data active = inhibition above about 9.5%
KLK7 zymogen act: proKLK7 zymogen activators, primary screen, biochemical, fluorescence intensity; Kallikrein-7 (Homo sapiens), P49862; purified proKLK7, EDANS-DABCYL substrate fluorescence; 100% is mature enzyme control, 0% vehicle; activation, % at 7 µM; actives 0.9% (n = 370,000); AID 652039, 2013;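 active = activation above the mean of all tested compounds plus 3 SD, computed per campaign excluding outliers beyond control limits, cut at about 13% in these data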
Target sequence (P49862 whole entry, looked up): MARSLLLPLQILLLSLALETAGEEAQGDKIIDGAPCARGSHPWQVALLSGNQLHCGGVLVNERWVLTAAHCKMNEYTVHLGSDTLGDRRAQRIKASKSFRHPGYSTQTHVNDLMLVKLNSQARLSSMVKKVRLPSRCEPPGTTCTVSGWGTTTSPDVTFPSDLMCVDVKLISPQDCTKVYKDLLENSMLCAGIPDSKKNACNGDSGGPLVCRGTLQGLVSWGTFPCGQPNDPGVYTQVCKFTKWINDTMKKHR
PLC-beta3 inh: human PLC-beta3 inhibitors, primary screen, biochemical, fluorescence; AID 720704, 2013; 1-phosphatidylinositol 4,5-bisphosphate phosphodiesterase beta-3 (Homo sapiens), Q01970; inhibition, % at 12.2 µM; Purified PLC-beta3, fluorogenic substrate; actives 0.18% (n = 370,000); in the data active = inhibition above about 11%;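 note: 0% = median of compound wells on plate and 100% = full blocker control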
ADAM10 inh: human ADAM10 inhibitors, primary screen, biochemical, QFRET, HTS. Disintegrin and metalloproteinase domain-containing protein 10 (Homo sapiens), O14672. recombinant ADAM10, EDANS/DABCYL FRET peptide cleavage, 3 h. inhibition, % at 7 µM. actives 0.62% (n = 370,000). AID 720582, 2013;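 active = inhibition above a per-campaign cutoff equal to the mean of compounds falling between control-based bounds plus 3 SD, cut at about 20% in these data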;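 note: 0% = DMSO wells while the 100% control is not disclosed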
HGIII-sPLA2 inh: human group III sPLA2 inhibitors, primary screen, biochemical, QFRET, BODIPY PC-A2 liposome substrate; QFRET BODIPY PC-A2 liposome hydrolysis, fluorescence; inhibition, % at 12.2 µM; actives 0.56% (n = 370,000);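 active = inhibition above mean plus 3 SD of compounds lying within the high and low control bounds, cut at about 19% in these data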;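 note: 0% = median of test compound wells and 100% = no enzyme DMSO wells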
proKLK7 act conf: proKLK7 zymogen activators, confirmation, biochemical, fluorescence intensity, triplicate; shares compounds with KLK7 zymogen act; purified proKLK7, EDANS-DABCYL substrate fluorescence; scaled: vehicle 0, mature enzyme 100; activation, % at 7 µM; actives 68% (n = 3,200);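 active = activation, as change over the incubation, above the mean of all tested compounds plus 3 SD, cut at about 13% in these data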
EDANS-DABCYL int: EDANS-DABCYL substrate optical interference, artefact control for kallikrein-7 zymogen activator project, biochemical, fluorescence intensity, high throughput. no enzyme, 4 h; solvent 0%, active enzyme control 100%. actives 80% (n = 3,200). activation, % at 7 µM. AID 686952, 2013. shares compounds with KLK7 zymogen act;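 active = activation above the all-compound mean plus 3 SD, ignoring values outside control-based bounds, cut at about 4.8% in these data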;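 note: value is the 4 h activation minus the activation read at time zero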
K7 EDANS ctr: optically interferes with EDANS-DABCYL fluorescence, kallikrein-7 activator counter-screen; AID 720493; actives 20% (n = 250); EC50, µM; shares compounds with KLK7 zymogen act; EDANS-DABCYL peptide fluorescence interference, no enzyme;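 active = compounds that raise the fluorescence signal in this interference counterscreen, with EC50 at or below 10 µM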;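 note: intact quenched peptide substrate alone read at 355 nm excitation and 520 nm emission; signal is fluorescence gain from T0 to T4 after four hours at room temperature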
Starred values were filed as active, the others as inactive; i = inactive; nt = no result given. Rows were chosen to be rich in hits. Some 3.4% of all compounds tested hit in one or more screens of this group.

SMILES	ADAM17 inh	PLC-gamma1 inh	KLK7 zymogen act	PLC-beta3 inh	ADAM10 inh	HGIII-sPLA2 inh	proKLK7 act conf	EDANS-DABCYL int	others
COc1ccc(N(C(=O)CNC(=O)c2ccco2)C(C(=O)NC2CCCC2)c2ccco2)cc1 (stereo not drawn)	-1	0	-1	-5	-6	-4	nt	nt
COC(=O)CNC(=O)CN1c2cccc3cccc(c23)S1(=O)=O	-122	-403	23*	-495	-351	10	17*	17*
O=C1/C(=C/c2ccc(O)c(O)c2)Oc2cc(O)ccc21	-2	-192	45*	-245	-18	-16	109*	118*
COC(=O)C1=C(C)NC(C)=C(C(=O)OCC2CCCO2)C1c1cccc(Cl)c1 (stereo not drawn)	-31	-87	1	-126	-122	-6	nt	nt
Cc1ccc(S(=O)(=O)C(C#N)c2nc3ccccc3nc2OCCO)cc1 (stereo not drawn)	-1	-37	-2	-56	5	-9	nt	nt
CCCCCCCCN1C(=O)[C@@H](CC(=O)NCCC(C)C)C[C@@]2(C(=O)OC)C1=C[C@H](C1CCCC1)O[C@@H]2C	-5	-2	0	0	-6	1	nt	nt
CCN(CC)C(=O)COc1ccc2c(c1)C(=O)CC(C)(C)O2	-352	i	47*	i	i	-2	40*	71*
COCCn1c(C)nnc1SCC(=O)Nc1ccccc1[N+](=O)[O-]	-3	-2	39*	0	-2	4	0	0
N#C/C(=C\c1ccc(-c2nc3ccccc3s2)o1)C(N)=O	-28	-45	17*	-48	-63	-3	7	5.9*
Cc1ccc(S(=O)(=O)N2CCCN(C(=O)c3cc4ccccc4[nH]3)CC2)cc1	2	-7	0	-11	8	-19	nt	nt
COc1cc(/C=C2\Oc3cc(O)ccc3C2=O)ccc1O	-29	i	55*	i	-115	-25	36*	36*
Cc1nc(C(=O)NNC(=O)Nc2ccccc2)cs1	-4	0	16*	0	-1	-1	-1	-1
COC(=O)[C@]12C[C@H](CC(=O)N3CCOCC3)C(=O)N(Cc3ccc4c(c3)OCO4)C1=C[C@H](C(C)(C)C)O[C@@H]2C	-1	2	0	2	2	-5	nt	nt
O=C(O)CCc1nn2cc(-c3ccccc3)nc2[nH]c1=O	-312	i	56*	i	i	-2	72*	81*
CC(C)OC(=O)CC(=O)CSc1nc2c(cc1C#N)CCCCC2	-20	-61	24*	-79	-95	-4	80*	81*
O=C(c1cc(F)cc(F)c1)N1CCCC(c2nc(-c3cccs3)no2)C1 (stereo not drawn)	-1	1	-1	-1	-2	4	nt	nt
COc1ccc(C2CC(c3ccncc3)=NN2c2ccc(S(N)(=O)=O)cc2)cc1 (stereo not drawn)	i	i	91*	i	i	5	-94	8.8*
Cc1cccn2c(=O)c3cc(C(=O)NC4CCCCCC4)sc3nc12	-77	-63	0	-106	-248	0	nt	nt
CCN1c2ccccc2-c2nc3ccccc3n2C1c1ccccn1 (stereo not drawn)	i	-450	21*	i	i	3	28*	-7	K7 EDANS ctr=>70

Assay outcomes deposited in PubChem by The Scripps Research Institute Molecular Screening Center.
